Test results as given in PubChem BioAssay (NCATS).
Records with an inconclusive call do not appear. A call without a number means that no potency is given here. The source made the active and inactive calls. Unless noted, the call rests on the fitted dose curve; in most records, active means well fitted inhibition curve with a large enough effect; inconclusive means small, poorly fitted or top-dose-only effect; inactive means flat fitted curve, though single readings scatter.

Tests used:
[1] = P-glycoprotein substrates identified in KB-8-5-11 adenocarcinoma cell line, qHTS therapeutic library screen (AID 1346987); further: nearly all actives have a fitted effect of over 65% in size
Method in brief: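 KB-8-5-11, a colchicine-selected P-gp-overexpressing KB-3-1 subline, was grown without colchicine for the assay. Cells were seeded at 500 cells/well, dosed in concentration-response and incubated 72 h at 37 degree C, 5% CO2. Viability was read by CellTiter-Glo luminescence.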

[2] = qHTS for Inhibitors of the Functional Ribonucleoprotein Complex (vRNP) of Lassa (LASV) Arenavirus: LASV Primary Screen - GLuc reporter signal (AID 1347082; calls by dose curve; tested in HEK293 reporter line; further: nearly all actives have a fitted effect of over 60% in size; further: potency means the concentration at half of the fitted maximal effect)
[3] = system: Zika virus NS2B-NS3 protease; assay: Primary screen GU AMC qHTS for Zika virus inhibitors (AID 1347154); further: nearly all actives have a fitted effect of over 70% in size
Method in brief: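 Unlinked Zika NS2B hydrophilic domain–NS3 protease complex at 25 nM in 10 mM Tris-HCl pH 8.0, 0.01% Tween 20, with an AMC peptide substrate. Fluorescence change (340/450 nm) over 15 min at room temperature, normalized to controls, fitted to 4-parameter Hill.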

[4] = target: Catechol O-methyltransferase (Homo sapiens) (UniProt P21964); assay: Confirmatory Screen for Target Class Profiling of Small Molecule Inhibitors of Methyltransferases (AID 1745852; calls by dose curve); conditions: MTase-Glo luminescence, SAH detection, recombinant enzyme; measured here: COMT max response; stronger effect = lower value
[5] = target: Guanidinoacetate N-methyltransferase (Homo sapiens) (UniProt Q14353); assay: as above; conditions: activity change, negative = inhibition: at 57.3 µM (top of the series) unless noted
[6] = target: Nicotinamide N-methyltransferase (Homo sapiens) (UniProt P40261); assay: as above; conditions: MTase-Glo luminescence, SAH detection, recombinant enzyme; measured here: NNMT max response; stronger effect = lower value
[7] = target: Phenylethanolamine N-methyltransferase (Homo sapiens) (UniProt P11086); assay: as above; conditions: MTase-Glo luminescence, SAH detection, recombinant enzyme; measured here: PNMT max response; stronger effect = lower value
[8] = target: Glutathione peroxidase 1 (Homo sapiens) (UniProt P07203); assay: Primary qHTS Assay for Inhibitors of Recombinant Selenoprotein Glutathione Peroxidase 1 (GPX1) (AID 1845191); further: nearly all actives have a fitted effect of over 65% in size
Method in brief: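 GR-coupled assay: compounds preincubated 30 min at room temperature with GPX1, then reaction started with CHP; final 10 nM GPX1, 1 mM GSH, 0.5 mM CHP, 0.5 mM NADPH, 100 nM GR, 0.01% BSA, pH 7.5 Tris buffer. NADPH fluorescence (340/450 nm) read at 0 and 15 min.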

Chain of Phenylethanolamine N-methyltransferase (Homo sapiens) (P11086 whole entry, looked up): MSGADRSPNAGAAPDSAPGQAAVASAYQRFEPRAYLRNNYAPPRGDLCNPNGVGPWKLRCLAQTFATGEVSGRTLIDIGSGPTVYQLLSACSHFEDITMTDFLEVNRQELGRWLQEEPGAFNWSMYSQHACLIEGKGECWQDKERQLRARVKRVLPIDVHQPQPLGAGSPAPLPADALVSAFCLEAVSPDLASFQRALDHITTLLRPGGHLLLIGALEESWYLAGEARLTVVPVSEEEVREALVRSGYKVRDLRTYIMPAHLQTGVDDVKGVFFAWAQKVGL
Chain of Nicotinamide N-methyltransferase (Homo sapiens) (P40261 whole entry, looked up): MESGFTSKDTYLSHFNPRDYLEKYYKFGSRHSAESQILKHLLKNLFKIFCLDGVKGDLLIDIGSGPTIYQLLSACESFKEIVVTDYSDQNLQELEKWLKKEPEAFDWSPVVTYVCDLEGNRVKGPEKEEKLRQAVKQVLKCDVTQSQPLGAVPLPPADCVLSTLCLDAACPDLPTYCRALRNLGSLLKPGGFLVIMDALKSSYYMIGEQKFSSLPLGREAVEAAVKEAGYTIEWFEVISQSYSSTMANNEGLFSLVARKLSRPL
Chain of Glutathione peroxidase 1 (Homo sapiens) (P07203 whole entry, looked up): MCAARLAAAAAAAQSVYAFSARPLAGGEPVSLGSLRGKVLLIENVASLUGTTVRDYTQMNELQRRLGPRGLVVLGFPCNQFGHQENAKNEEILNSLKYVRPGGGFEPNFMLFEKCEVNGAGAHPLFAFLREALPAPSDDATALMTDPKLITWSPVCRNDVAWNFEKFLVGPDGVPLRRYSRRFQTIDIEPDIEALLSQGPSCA
Chain of Catechol O-methyltransferase (Homo sapiens) (P21964 whole entry, looked up): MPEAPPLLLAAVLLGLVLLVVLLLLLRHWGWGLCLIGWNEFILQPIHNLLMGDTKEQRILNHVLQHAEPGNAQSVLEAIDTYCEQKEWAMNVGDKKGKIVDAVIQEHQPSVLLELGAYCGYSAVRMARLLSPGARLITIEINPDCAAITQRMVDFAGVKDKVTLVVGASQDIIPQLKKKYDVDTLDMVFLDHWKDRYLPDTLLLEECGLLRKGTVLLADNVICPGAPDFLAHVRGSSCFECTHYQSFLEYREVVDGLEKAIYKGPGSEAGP

| SMILES | Potency [1] | Potency [2] | Potency [3] | activity [4] | Potency [5] | activity [6] | activity [7] | Potency [8] |
| --- | --- | --- | --- | --- | --- | --- | --- | --- |
| O=C1NC(=O)c2c1c1c3ccccc3[nH]c1c1[nH]c3ccccc3c21 | inactive | inactive | inactive | -2.49% | inactive | -2.73% | -3.39% | inactive |
| O=C1C=CC(O)(c2cc(=O)c3c(O)cc(O)cc3o2)C=C1 |  | 17.8 µM (active) |  |  |  |  |  |  |
